# Laboratory results reported in ChEMBL document CHEMBL3988442, “University of Dundee, Small-Polar-MMV Screening Library” (2021).
# The campaign covered roughly 66,000 compounds. About 960 (1.5%) showed an effect of 50% or more. This is one part of a sample in which strong results are shown more often than they occur.
# System: Trypanosoma brucei
# Test: Trypanosoma brucei 72 hour study
# Assay type: functional, organism-based
# Design: scale not given: in the data most compounds retested in dose-response had high values
structure (smiles),measurement,setting,value
Cc1ccc(C(=O)NS(C)(=O)=O)cc1S(C)(=O)=O,Percent Effect,"30 µM, 30.03 µM",7.017%
Cc1ccc(S(C)(=O)=O)cc1C(=O)NS(=O)(=O)c1cccs1,Percent Effect,"30.3 µM, […]",-1.699%
Cc1ccc(S(C)(=O)=O)cc1C(=O)NS(C)(=O)=O,Percent Effect,"30.3 µM, […]",76.39%
Cc1ccc(S(C)(=O)=O)cc1C(=O)NS(=O)(=O)c1ccc(Cl)cc1,Percent Effect,"30.3 µM, […]",-20.93%
Cc1ccc(S(=O)(=O)Nc2ccc(C)c(C(=O)O)c2)s1,Percent Effect,"30 µM, 30.03 µM",-9.875%
Cc1ccc(S(=O)(=O)NC(=O)c2cc(S(C)(=O)=O)ccc2C)s1,Percent Effect,"30.3 µM, […]",94.94%
Cc1ccc(F)cc1S(=O)(=O)Nc1ccc2c(C(=O)O)c[nH]c2c1,Percent Effect,10 µM,-37.32%
Clc1ccccc1-c1cc(CNc2ncnc3c2CCNCC3)no1,Percent Effect,"30 µM, 30.03 µM",-18.38%
O=C(CCNC(=O)c1cnccn1)Nc1ncc[nH]1,Percent Effect,"30 µM, 30.03 µM",-39.01%
O=C(Nc1cccc2c1CCCC2)c1cccnc1N1CCCNCC1,Percent Effect,"30.3 µM, […]",-17.09%
same,Percent Effect,"10 mM, 10 mM as filed; unlikely as a test dose",-111.4%
CS(=O)(=O)NC[C@]12COC[C@H]1CN(C(=O)C1CCSCC1)C2,Percent Effect,"30.3 µM, […]",-61.89%
CNC(=O)c1cn[nH]c1C1CCN(Cc2ccccc2OC)C1 (stereo unspecified),Percent Effect,"30.3 µM, […]",0.9318%
CC(C)c1ccc(CN2CCCC3(CC2)CN(C)C(=O)O3)cc1 (stereo unspecified),Percent Effect,"30.3 µM, […]",97.32%
CC(C)c1nnc(CN2CCCC3(CC2)CN(C)C(=O)O3)o1 (stereo unspecified),Percent Effect,"30 µM, 30.03 µM",-4.839%
CC(C)c1ccc(CC(=O)N2CCCC3(CN(C)C(=O)O3)C2)cc1 (stereo unspecified),Percent Effect,"30.3 µM, […]",-36.52%
CN(C)C(=O)CO[C@H]1CN(Cc2nccs2)[C@@H]2COC[C@H]12.O=C(O)C(F)(F)F,Percent Effect,"30.3 µM, […]",-75.65%
Cc1cc2nc(C(C)C)cc(N(C)CC3CCCN(CCO)C3)n2n1 (stereo unspecified),Percent Effect,"30.3 µM, […]",9.548%
Cc1nc(CN2CCCC(CCc3ccc(F)cc3F)C2)c[nH]1 (stereo unspecified),Percent Effect,"30 µM, 30.03 µM",47.76%
Cc1nc(CN2CCCC(CCc3c(F)cccc3F)C2)c[nH]1 (stereo unspecified),Percent Effect,"30 µM, 30.03 µM",77.03%
Cc1nc(CN2CCCC(CCc3ccccc3F)C2)c[nH]1 (stereo unspecified),Percent Effect,"30.3 µM, […]",-5.303%
Cn1cc(CN2CCCC(CCc3ccc(F)c(F)c3)C2)cn1 (stereo unspecified),Percent Effect,"30 µM, 30.03 µM",-1.052%
Cc1nc(CN2CCCC(CCc3ccc(F)c(F)c3)C2)c[nH]1 (stereo unspecified),Percent Effect,"30.3 µM, […]",50.38%
Cc1nc(CN2CCCC(CCc3ccccc3C)C2)c[nH]1 (stereo unspecified),Percent Effect,"30.3 µM, […]",-10.1%
CN(C)[C@@H]1CCN(S(=O)(=O)C2CC2)[C@H]1Cc1ccccc1.O=C(O)C(F)(F)F,Percent Effect,"30.3 µM, […]",-33.03%
O=C1CCNc2ncc(-c3ccccc3Cl)cc2CN1C1CC1,Percent Effect,"30.3 µM, […]",10.61%
Cl.O=C(NCc1ccc(Cl)cc1)C1=NOC2(CCNC2)C1 (stereo unspecified),Percent Effect,"30 µM, 30.03 µM",4.958%
Cc1ccc(NC(=O)Nc2c[nH]c(=O)[nH]c2=O)c(C)c1,Percent Effect,"30 µM, 30.03 µM",-29.58%
Cc1cc(CN2CCC3(CC2)COC(COCC2CC2)C3)no1.O=C(O)C(F)(F)F (stereo unspecified),Percent Effect,"30.3 µM, […]",4.372%
Cc1cncc(CN2C[C@@H](O)[C@H](Oc3ccccc3)C2)c1,Percent Effect,"30.3 µM, […]",6.651%
c1ccc(-c2cc(CN3C[C@@H]4CC[C@H](C3)N(CC3CCC3)C4)on2)cc1,Percent Effect,"30 µM, 30.03 µM",58.21%
c1ccc(-c2nnc(CN3C[C@@H]4CC[C@H](C3)N(CC3CCC3)C4)o2)cc1,Percent Effect,"30 µM, 30.03 µM",-46.57%
c1ccc(-c2cc(CN3C[C@@H]4CC[C@H](C3)N(CC3CC3)C4)on2)cc1,Percent Effect,"30 µM, 30.03 µM",-36.61%
O=C(O)C(F)(F)F.O=C(O)C(F)(F)F.O=C(c1n[nH]c2c1CN(C1CCOCC1)CC2)N1CCCC1,Percent Effect,"30.3 µM, […]",-4.414%
CCOc1ccc(N(C)Cc2nnc(C3CC3)o2)cc1,Percent Effect,"30.3 µM, […]",-683%
CCOc1ccc(N(C)Cc2nnc(C)o2)cc1,Percent Effect,"30.3 µM, […]",-136.8%
CCOc1ccc(N(C)Cc2nc(C)c(C)o2)cc1,Percent Effect,"30.3 µM, […]",96.05%
CCn1ncc2c1C(COC)N(C(=O)CCc1ccccc1)CC2.O=C(O)C(F)(F)F (stereo unspecified),Percent Effect,"30.3 µM, […]",-62.76%
COC[C@@]12CC[C@@H](N3CCOCC3)C[C@H]1CCN(c1ncccc1F)C2,Percent Effect,"30.3 µM, […]",8.261%
COC[C@@]12CC[C@@H](N3CCOCC3)C[C@H]1CCN(c1ncccc1Cl)C2,Percent Effect,"30 µM, 30.03 µM",81.93%
COC[C@@]12CC[C@@H](N3CCOCC3)C[C@H]1CCN(c1ncccc1C)C2,Percent Effect,"30.3 µM, […]",-4.564%
Cl.Cl.O=C(CN1CCN(CC(O)C2CC2)CC1)NCc1ccccc1 (stereo unspecified),Percent Effect,"30.3 µM, […]",-20.63%
Cn1ccc(CN2CCCC23CCN(Cc2cccc(F)c2)CC3)n1.O=C(O)C(F)(F)F.O=C(O)C(F)(F)F,Percent Effect,"30.3 µM, […]",-80.78%
CCc1cc(C(F)(F)F)c2c(C3CCN(C(=O)COC)CC3)noc2n1,Percent Effect,"30.3 µM, […]",11.66%
O=C(N[C@@H]1CN(CCc2ccc(F)cc2)C[C@H]1O)c1cscn1,Percent Effect,"30.3 µM, […]",8.587%
O=C(O)C(F)(F)F.O=C(O)C(F)(F)F.O=C(c1cccnc1)N1CCn2cc(CN3CCCC3)nc2C1,Percent Effect,"30.3 µM, […]",-57.28%
O=C(NCCCNc1ccc(C(F)(F)F)cn1)c1ccccc1,Percent Effect,10 µM,-30.72%
N#CC1(C(=O)NCCCNc2ccc(C(F)(F)F)cn2)CCCC1,Percent Effect,"30 µM, 30.03 µM",104.7%
N#Cc1ccc(C(=O)NCCCNc2ccc(C(F)(F)F)cn2)cc1,Percent Effect,"30 µM, 30.03 µM",0.4176%
CCCN1C(=O)[C@H]2CC[C@@H]1CN(S(=O)(=O)c1cccc(Cl)c1)C2,Percent Effect,"30.3 µM, […]",-12.81%
Cc1cccc(CN2CCc3onc(CO)c3C2)n1.O=C(O)C(F)(F)F,Percent Effect,"30.3 µM, […]",-52.13%
O=C(O)C(F)(F)F.O=C(O)C(F)(F)F.c1cncc(OCc2noc3c2CN(Cc2ccsc2)CC3)c1,Percent Effect,"30 µM, 30.03 µM",-15.24%
O=C(Nc1ccc(Cl)cc1)c1nn(C2CCS(=O)(=O)C2)c2c1CCCC2 (stereo unspecified),Percent Effect,"30 µM, 30.03 µM",-43.99%
O=C(Nc1cccc(Cl)c1)c1nn(C2CCS(=O)(=O)C2)c2c1CCCC2 (stereo unspecified),Percent Effect,"30 µM, 30.03 µM",73.39%
O=C(Nc1ccccc1)c1nn(C2CCS(=O)(=O)C2)c2c1CCCC2 (stereo unspecified),Percent Effect,"30 µM, 30.03 µM",23.09%
COCC(C)NCc1ccc2[nH]c(C)c(C)c2c1 (stereo unspecified),Percent Effect,"30 µM, 30.03 µM",2.897%
Cc1[nH]c2ccc(CNc3cc(C(N)=O)ccn3)cc2c1C,Percent Effect,"30 µM, 30.03 µM",60.58%
Cc1[nH]c2ccc(CNc3cc(C(=O)NC(C)C)ccn3)cc2c1C,Percent Effect,"30 µM, 30.03 µM",50.33%
COC(=O)C(C)NCc1ccc2[nH]c(C)c(C)c2c1 (stereo unspecified),Percent Effect,"30 µM, 30.03 µM",-35.15%
CSCC(C)NCc1ccc2[nH]c(C)c(C)c2c1 (stereo unspecified),Percent Effect,"30 µM, 30.03 µM",-11.75%
Cc1[nH]c2ccc(CNc3cc(C#N)ccn3)cc2c1C,Percent Effect,"30 µM, 30.03 µM",39.43%
